D2 ag-1: Beta-Arrestin HTS for Positive Allosteric Modulators of the Human D2 Dopamine Receptor: Agonists. DiscoveRx PathHunter D2 beta-arrestin, luminescence, 90 min; 100% = 57 uM dopamine signal. activation, % (concentration not given with the values). D(2) dopamine receptor (Homo sapiens), P14416. 360,000 compounds, 0.084% hits. AID 624465, 2012; in the data active means activation above about 40%; inconclusive means between about 15% and that limit
Target sequence (P14416 whole entry, looked up): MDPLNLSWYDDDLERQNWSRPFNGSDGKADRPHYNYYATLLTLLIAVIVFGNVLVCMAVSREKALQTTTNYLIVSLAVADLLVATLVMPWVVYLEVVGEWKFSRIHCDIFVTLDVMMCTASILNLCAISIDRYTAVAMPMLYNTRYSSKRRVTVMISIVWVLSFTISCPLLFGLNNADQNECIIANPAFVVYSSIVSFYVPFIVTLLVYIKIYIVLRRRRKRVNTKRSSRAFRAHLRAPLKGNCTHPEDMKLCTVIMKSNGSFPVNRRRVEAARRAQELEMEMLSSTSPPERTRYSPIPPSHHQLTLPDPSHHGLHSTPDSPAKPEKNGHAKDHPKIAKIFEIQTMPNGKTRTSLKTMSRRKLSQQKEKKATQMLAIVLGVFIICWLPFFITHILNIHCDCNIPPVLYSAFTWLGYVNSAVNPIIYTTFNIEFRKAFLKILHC
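Agonist mode: compounds alone added to overnight-plated D2 PathHunter cells for 90 min at 37 C, with 57 uM final dopamine (EC100) defining full response. Beta-arrestin recruitment detected by chemiluminescent reagent, read after 1 h at ambient temperature.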
D2 PAM-1: HTS Assay for Positive Allosteric Modulators of the Human D2 Dopamine Receptor: Primary Screen for Potentiators. 340,000 compounds, 0.34% hits. AID 485347, 2010. D(2) dopamine receptor (Homo sapiens), P14416. potentiation, % at 10 µM. HEK293 T-REx D2, calcium flux, EC20 dopamine potentiation;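 active means potentiation over 3 SD above the plate norm, cut at about 30% in these data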; further: 0% is about no effect
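Using a no-wash calcium dye in inducible, force-coupled HEK293 Trex cells expressing D2, we tracked fluorescence each second for 180 s after compound, then for 180 s after EC20 dopamine to detect augmented signalling.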
D2 antagonist: HTS Assay for Allosteric Antagonists of the Human D2 Dopamine Receptor: Primary Screen for Antagonists. HEK293 TREx D2 cells, calcium flux, dopamine EC80. inhibition, % at 10 µM. AID 485344, 2010. 340,000 compounds, 2% hits; in the data active means inhibition above about 30%; inactive means below that, where a call was filed; further: 0% is about no effect
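Antagonism is scored as inhibition of an EC80 dopamine-evoked calcium signal in a force-coupled, tetracycline-inducible HEK293 T-REx D2 line, with compound present 180 s before agonist.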
D2 PAM-2: Beta-Arrestin HTS for Positive Allosteric Modulators of the Human D2 Dopamine Receptor: Potentiators; D(2) dopamine receptor (Homo sapiens), P14416; 360,000 compounds, 0.23% hits; DiscoveRx D2 beta-arrestin cells, luminescence, 90 min; 100% = 57 uM dopamine signal; potentiation, % (test concentration not listed); in the data active means potentiation above about 50%; inconclusive means mostly about 30% to 49%
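D2 cells co-treated with compound plus 50 nM dopamine (EC20) for 90 min at 37 deg C to detect potentiation. Beta-arrestin recruitment was read as enzyme-fragment luminescence after 1 h at ambient temperature. Full response was set by 57 uM dopamine.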
D2 ag-2: HTS Assay for Allosteric Agonists of the Human D2 Dopamine Receptor: Primary Screen for Agonists; D(2) dopamine receptor (Homo sapiens), P14416; HEK293 T-REx D2 cells, calcium flux agonist mode; 340,000 compounds, 0.53% hits; AID 485358, 2010; activation, % at 2 µM;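 active means activation over 3 SD above normal in the single-dose calcium agonist read, cut at about 30% in these data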; further: 0% is about no effect
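Agonism is scored from calcium flux in a force-coupled, inducible HEK293 cell line expressing D2, read kinetically for 180 s after compound addition against dopamine controls.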
* marks the source's active call; other numbers are inactive results; u = inconclusive; x = no result shown; ! = repeats disagree. Sampled rows, rich in hits. Any-hit rate of the full collection: about 2.4%.

SMILES	D2 ag-1	D2 PAM-1	D2 antagonist	D2 PAM-2	D2 ag-2
O=C(c1ccc(N2C(=O)C3CC=C(Cl)CC3C2=O)cc1)N1CCCCC1 (stereo not drawn)	-2	-4	38*	5	0
COC1=CC(=Cc2c(N)n3nc(CC(=O)N4CCCCC4)sc3nc2=O)C=C(OC)C1=O	-3	7	-2	2	70*
c1ccc(SCCOCCN2CCc3ccccc3C2)cc1	-7	-20	75*	-12	0
Cc1nc2ncnn2c(C)c1CCC(=O)N1CCN(c2cccc(Cl)c2)CC1	x	0	x	x	x
COc1ccc(CCN2C(=O)c3[nH]nc(-c4ccccc4O)c3C2c2cccc(Cl)c2)cc1 (stereo not drawn)	12	-4	-12	91*	-1
O=C(CSc1nc2ccc(Cl)cc2[nH]1)NCCc1ccc(Cl)cc1	0	8	2	-3	0
COc1cc(-c2cc(=O)c3c(O)c(OC)c(OC)c(O)c3o2)ccc1O	9	17	0	88*	0
COc1ccccc1NC(=O)Nc1cc(F)ccc1F	-2	-5	32*	-4	0
CC(C)CS(=O)(=O)c1oc(-c2ccc(F)cc2)nc1S(=O)(=O)c1ccccc1	x	8	x	x	5
CCOc1ncccc1C(=O)OCC(=O)NC1CCCCCC1	0	-5	31*	-22	-1
CCOc1cc(/C=N/NC(=O)c2cccnc2)ccc1O	-8	4	31*	3	0
COc1ccc(NC(=O)CCN2C(=O)c3ccncc3C2=O)cc1OC	-6	0	34*	-14	0
CC(C)N(c1ccccc1)c1ccc(NC(=O)[C@@H]2O[C@H](CO)[C@@H](O)[C@H]2O)cc1	-8	x	x	-3	x
CC(C)c1nn2c(=O)cc(COC(=O)c3cccc(NC(=O)CCc4ccccc4)c3)nc2s1	x	3	x	x	1
Cc1nc(NC(=O)COC(=O)c2ccc(CO)cc2)c(Cl)cc1Cl	-7	x	x	-1	x
O=C(Nc1cccc(C(=O)O)c1)/C(=C\c1ccccc1Cl)NC(=O)c1ccco1	-4	-1	6	1	1
CC1CCCCC1NC(=O)CSc1nc2ccccc2[nH]1 (stereo not drawn)	-3	37*	-15	-1	-3
Oc1ccccc1N1CCN(c2ncnc3scc(-c4ccccc4)c23)CC1	5	33*	-1	10	9
CCCNS(=O)(=O)c1ccc(OCC(=O)OC)cc1	2	-6	6	9	1
CCc1ccccc1NC(=O)CN1CCN(C(=O)C2CCN(C(=O)/C=C/c3ccccc3)CC2)CC1	5	1	-5	4	5
Cc1ccc(CN2C(=O)CCSc3ccc(Cl)cc32)cc1	-3	-4	-6	-3	1
Cn1c(=O)c(/C=C/c2ccc(F)cc2)nc2ccccc21	-2	5	8	-9	0
CC1CC(C)(C)NC(=S)N1CCCC(=O)NCc1ccccc1 (stereo not drawn)	-1	9	37*	-1	1
N#Cc1c(-c2ccco2)cc(-c2ccccn2)nc1N	0	36*	-10	-7	0
CC1CCCN(S(=O)(=O)c2ccc(S(=O)(=O)N3CCC4(CC3)OCCO4)cc2)C1 (stereo not drawn)	-4	0	40*	-13	0
SMILES	D2 ag-1	D2 PAM-1	D2 antagonist	D2 PAM-2	D2 ag-2
CC1Cc2nc(SCC(=O)OCc3ccccc3)n(C)c(=O)c2S1 (stereo not drawn)	-1	35*	-5	-11	-1
O=C(Nc1ccc(NC(=O)C2CC2)cn1)c1ccccc1	4	4	36*	1	1
O=C1O/C(=C/c2ccccc2)c2ccccc21	2	0	-2	19	-1
CC(C)c1ccccc1OCC(=O)N(C)CC(=O)Nc1ccc(F)cc1	-3	-22	56*	-46	0
COc1ccc(NC(=O)c2ccc(OCC3CCCO3)cc2)cc1Cl (stereo not drawn)	8	-4	47*	25	1
COc1cc(O)c2c(c1)OC(C)(C)CC2=O	-2	x	4	-5	1
CCN(CC(=O)Nc1c(F)cccc1F)C(=O)/C=C/c1cn(Cc2ccccc2)nc1-c1cccnc1	1	7	32*	1	0
COc1ccccc1NC(=O)Nc1nc(C(C)(C)C)cs1	-3	-18	35*	-26	0
CCN1CCSc2ccc(C(=O)NCc3cccc(F)c3)cc21	-6	-15	44*	-9	1
CCCCNC(=O)C1(C)CCCCN1Cc1ccc(-c2ccccc2)cc1 (stereo not drawn)	-5	x	x	-20	x
O=C(NCCc1ccccc1)C1CC(=O)N(C2CCCC2)C1 (stereo not drawn)	5	-3	4	-7	0
Nc1ccccc1SC/C=C/CSc1ccccc1N	0	1	-16	-3	0
Cc1ccccc1NC(=O)c1ccccc1NC(=O)c1ccco1	-2	5	-9	-19	0
O=C(Nc1nc2cc3c(cc2s1)OCCO3)c1ccc([N+](=O)[O-])o1	1	11	37*	7	1
CCCCNC(=S)N(C)/N=C/c1c(F)cccc1F	0	7	6	-2	1
O=C(CCc1ccccc1)NNC(=S)NCc1ccc(Cl)cc1	0	8	-2	-7	1
OCCN1CCN(c2nc(NCc3ccco3)c3ccccc3n2)CC1	-2	-25	28	-16	0
O=C(CCC1N=C2c3ccccc3N=C(SCc3ccccc3Cl)N2C1=O)NCCc1ccccc1 (stereo not drawn)	x	x	x	x	0
CCn1cc(CN2CCC(C(=O)Nc3ccc(Oc4cccnc4)cc3)CC2)c(C)n1	-6	-9	-6	-25	0
COc1cc(/C=C2/NC(=O)NC2=O)ccc1OCC(=O)Nc1ccc(F)cc1	2	10	-22	-6	0
C=CCn1c(-c2ccc(OC)c(OC)c2)n[nH]c1=S	-1	18	-17	-13	1
COc1cccc(CNS(=O)(=O)c2cnc(N)nc2)c1	x	x	x	x	2
COc1cccc(C(C(=O)NC2CCCCC2)N(Cc2ccco2)C(=O)c2ccccn2)c1 (stereo not drawn)	0	-19	34*	4	4
CCOc1ccc(CC(=O)NC2CC(=O)N(c3ccc(C)c(C)c3)C2)cc1 (stereo not drawn)	x	18	x	x	1
CC(C)C(NS(=O)(=O)c1ccc2c(c1)oc(=O)n2C)C(=O)NCCc1ccccc1 (stereo not drawn)	x	-2	x	x	0
COc1ccccc1N1CCN(CC(O)c2c(C)[nH]c3ccccc23)CC1 (stereo not drawn)	-4	-13	65*	-33	0

Assay outcomes: PubChem, National Center for Advancing Translational Sciences (NCATS)
